Experimental data published in ChEMBL document CHEMBL1961873, “Compounds: GSK PKIS; Assays: Nanosyn kinase panel” (2012).

How the values were obtained:
[1] = target: T1, Serine/threonine-protein kinase Nek9 (Homo sapiens) (UniProt Q8TD19); conditions: at 1 µM;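 note: each value is a mean percent inhibition of NEK9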
T1 sequence (whole entry): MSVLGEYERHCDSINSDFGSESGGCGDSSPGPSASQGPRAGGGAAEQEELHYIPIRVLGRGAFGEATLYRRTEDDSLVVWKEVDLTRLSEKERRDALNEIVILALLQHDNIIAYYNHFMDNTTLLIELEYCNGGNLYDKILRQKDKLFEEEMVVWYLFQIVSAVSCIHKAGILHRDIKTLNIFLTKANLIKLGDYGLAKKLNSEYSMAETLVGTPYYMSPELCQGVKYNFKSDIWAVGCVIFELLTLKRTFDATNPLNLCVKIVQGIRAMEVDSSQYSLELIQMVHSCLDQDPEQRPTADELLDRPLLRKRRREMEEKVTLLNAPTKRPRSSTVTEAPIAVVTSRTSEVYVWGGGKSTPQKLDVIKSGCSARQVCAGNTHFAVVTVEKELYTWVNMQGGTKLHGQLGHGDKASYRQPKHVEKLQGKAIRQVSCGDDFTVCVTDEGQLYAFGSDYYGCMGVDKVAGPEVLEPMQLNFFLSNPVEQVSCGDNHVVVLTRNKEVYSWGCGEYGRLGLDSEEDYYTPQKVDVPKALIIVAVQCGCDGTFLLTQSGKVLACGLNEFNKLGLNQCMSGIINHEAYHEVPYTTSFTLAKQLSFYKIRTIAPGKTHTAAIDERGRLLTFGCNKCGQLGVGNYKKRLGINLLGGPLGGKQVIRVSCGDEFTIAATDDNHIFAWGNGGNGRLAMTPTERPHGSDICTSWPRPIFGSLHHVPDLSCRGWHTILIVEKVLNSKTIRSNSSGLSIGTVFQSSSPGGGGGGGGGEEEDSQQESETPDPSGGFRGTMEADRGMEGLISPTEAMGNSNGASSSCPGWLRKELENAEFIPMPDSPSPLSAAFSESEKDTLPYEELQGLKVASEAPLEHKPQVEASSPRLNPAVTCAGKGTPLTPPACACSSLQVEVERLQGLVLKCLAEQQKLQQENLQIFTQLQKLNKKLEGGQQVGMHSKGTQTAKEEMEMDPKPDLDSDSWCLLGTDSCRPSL

[2] = target: Serine/threonine-protein kinase PLK1 (Homo sapiens) (UniProt P53350); conditions: at 0.1 µM
[3] = target: Serine/threonine-protein kinase PLK1 (Homo sapiens) (UniProt P53350); conditions: at 1 µM
[4] = target: T2, Dual specificity protein kinase TTK (Homo sapiens) (UniProt P33981); conditions: at 0.1 µM
T2 sequence (whole entry): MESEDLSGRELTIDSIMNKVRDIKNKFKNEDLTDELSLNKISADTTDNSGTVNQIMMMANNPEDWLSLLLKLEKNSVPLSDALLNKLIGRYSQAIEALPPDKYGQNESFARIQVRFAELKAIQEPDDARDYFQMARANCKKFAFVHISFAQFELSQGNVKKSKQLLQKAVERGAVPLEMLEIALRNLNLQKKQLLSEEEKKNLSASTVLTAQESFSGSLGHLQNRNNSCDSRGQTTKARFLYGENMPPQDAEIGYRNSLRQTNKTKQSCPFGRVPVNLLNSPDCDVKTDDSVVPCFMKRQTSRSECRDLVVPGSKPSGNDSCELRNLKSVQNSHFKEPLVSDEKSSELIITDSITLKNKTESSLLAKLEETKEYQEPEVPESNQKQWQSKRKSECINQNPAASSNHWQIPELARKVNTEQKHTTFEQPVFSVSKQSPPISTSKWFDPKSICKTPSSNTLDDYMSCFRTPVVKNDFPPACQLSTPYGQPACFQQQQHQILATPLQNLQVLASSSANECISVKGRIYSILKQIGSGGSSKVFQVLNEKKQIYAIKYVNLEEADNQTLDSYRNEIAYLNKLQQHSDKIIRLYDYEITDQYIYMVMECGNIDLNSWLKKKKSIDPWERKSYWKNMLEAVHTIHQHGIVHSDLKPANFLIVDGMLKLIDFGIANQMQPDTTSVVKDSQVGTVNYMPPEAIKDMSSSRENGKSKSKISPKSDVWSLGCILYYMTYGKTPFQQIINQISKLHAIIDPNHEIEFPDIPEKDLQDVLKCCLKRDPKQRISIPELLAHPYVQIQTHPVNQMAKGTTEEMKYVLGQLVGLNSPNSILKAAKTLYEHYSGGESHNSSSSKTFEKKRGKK

[5] = tested on: T3, Receptor-type tyrosine-protein kinase FLT3 (Homo sapiens), P36888 [D835Y]; conditions: at 1 µM
T3 sequence (whole entry): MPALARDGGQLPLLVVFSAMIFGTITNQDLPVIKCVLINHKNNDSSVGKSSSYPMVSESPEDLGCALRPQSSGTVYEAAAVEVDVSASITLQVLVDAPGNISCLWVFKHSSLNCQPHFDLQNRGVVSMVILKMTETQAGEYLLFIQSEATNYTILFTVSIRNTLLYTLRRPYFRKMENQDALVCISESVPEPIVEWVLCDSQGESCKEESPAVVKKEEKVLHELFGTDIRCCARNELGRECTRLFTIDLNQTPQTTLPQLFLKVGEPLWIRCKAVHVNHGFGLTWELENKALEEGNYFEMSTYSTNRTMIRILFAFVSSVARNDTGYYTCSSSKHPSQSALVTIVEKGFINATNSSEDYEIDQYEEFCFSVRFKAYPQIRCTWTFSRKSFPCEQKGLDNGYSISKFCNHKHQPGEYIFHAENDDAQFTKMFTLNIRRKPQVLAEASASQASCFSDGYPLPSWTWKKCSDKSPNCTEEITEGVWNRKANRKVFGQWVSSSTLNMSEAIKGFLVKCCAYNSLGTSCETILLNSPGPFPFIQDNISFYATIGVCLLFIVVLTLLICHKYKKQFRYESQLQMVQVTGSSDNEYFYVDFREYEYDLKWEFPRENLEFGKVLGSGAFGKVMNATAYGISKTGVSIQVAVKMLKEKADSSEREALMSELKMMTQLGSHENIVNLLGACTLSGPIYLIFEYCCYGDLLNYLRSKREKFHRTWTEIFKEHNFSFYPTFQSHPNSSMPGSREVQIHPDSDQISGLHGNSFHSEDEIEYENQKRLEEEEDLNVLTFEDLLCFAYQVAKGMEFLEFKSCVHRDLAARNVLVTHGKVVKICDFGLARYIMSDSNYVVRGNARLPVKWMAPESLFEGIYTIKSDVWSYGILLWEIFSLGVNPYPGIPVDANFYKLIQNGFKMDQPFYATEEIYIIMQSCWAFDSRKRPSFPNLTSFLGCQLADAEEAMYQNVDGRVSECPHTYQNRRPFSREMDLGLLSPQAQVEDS

[6] = target: Vascular endothelial growth factor receptor 3 (Homo sapiens) (UniProt P35916); conditions: at 0.1 µM
[7] = target: Vascular endothelial growth factor receptor 3 (Homo sapiens) (UniProt P35916); conditions: at 1 µM
[8] = target: Macrophage colony-stimulating factor 1 receptor (Homo sapiens) (UniProt P07333); conditions: at 0.1 µM
[9] = target: Macrophage colony-stimulating factor 1 receptor (Homo sapiens) (UniProt P07333); conditions: at 1 µM
[10] = target: Tyrosine-protein kinase Fyn (Homo sapiens) (UniProt P06241); conditions: at 0.1 µM
[11] = target: Tyrosine-protein kinase Fyn (Homo sapiens) (UniProt P06241); conditions: at 1 µM
[12] = target: Tyrosine-protein kinase HCK (Homo sapiens) (UniProt P08631); conditions: at 0.1 µM
[13] = target: Tyrosine-protein kinase HCK (Homo sapiens) (UniProt P08631); conditions: at 1 µM
[14] = target: Insulin-like growth factor 1 receptor (Homo sapiens) (UniProt P08069); conditions: at 0.1 µM
[15] = target: Insulin-like growth factor 1 receptor (Homo sapiens) (UniProt P08069); conditions: at 1 µM
[16] = target: Insulin receptor (Homo sapiens) (UniProt P06213); conditions: at 0.1 µM
[17] = target: Insulin receptor (Homo sapiens) (UniProt P06213); conditions: at 1 µM
[18] = target: Insulin receptor-related protein (Homo sapiens) (UniProt P14616); conditions: at 0.1 µM
[19] = target: Insulin receptor-related protein (Homo sapiens) (UniProt P14616); conditions: at 1 µM
[20] = target: T4, Tyrosine-protein kinase ITK/TSK (Homo sapiens) (UniProt Q08881); conditions: at 0.1 µM;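 note: mean percent inhibition of ITK from the GSK PKIS screen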
T4 sequence (whole entry): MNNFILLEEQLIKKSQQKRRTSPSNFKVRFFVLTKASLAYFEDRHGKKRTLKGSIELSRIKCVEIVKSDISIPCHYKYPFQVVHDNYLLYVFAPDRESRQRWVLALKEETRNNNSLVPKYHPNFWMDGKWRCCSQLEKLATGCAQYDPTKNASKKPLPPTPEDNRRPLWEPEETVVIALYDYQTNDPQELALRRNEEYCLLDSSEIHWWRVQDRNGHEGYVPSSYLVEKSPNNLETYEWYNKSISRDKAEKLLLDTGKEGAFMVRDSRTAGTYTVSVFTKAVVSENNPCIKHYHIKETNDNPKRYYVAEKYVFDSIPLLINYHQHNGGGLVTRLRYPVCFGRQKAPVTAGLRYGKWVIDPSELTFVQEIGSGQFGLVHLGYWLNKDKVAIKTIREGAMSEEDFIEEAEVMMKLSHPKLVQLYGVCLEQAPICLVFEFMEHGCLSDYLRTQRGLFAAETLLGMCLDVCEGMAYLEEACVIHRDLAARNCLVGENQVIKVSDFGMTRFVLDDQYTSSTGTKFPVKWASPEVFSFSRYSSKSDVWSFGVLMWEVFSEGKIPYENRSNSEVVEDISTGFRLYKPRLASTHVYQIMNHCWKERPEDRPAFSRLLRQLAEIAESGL

Chain of Vascular endothelial growth factor receptor 3 (Homo sapiens) (P35916 whole entry): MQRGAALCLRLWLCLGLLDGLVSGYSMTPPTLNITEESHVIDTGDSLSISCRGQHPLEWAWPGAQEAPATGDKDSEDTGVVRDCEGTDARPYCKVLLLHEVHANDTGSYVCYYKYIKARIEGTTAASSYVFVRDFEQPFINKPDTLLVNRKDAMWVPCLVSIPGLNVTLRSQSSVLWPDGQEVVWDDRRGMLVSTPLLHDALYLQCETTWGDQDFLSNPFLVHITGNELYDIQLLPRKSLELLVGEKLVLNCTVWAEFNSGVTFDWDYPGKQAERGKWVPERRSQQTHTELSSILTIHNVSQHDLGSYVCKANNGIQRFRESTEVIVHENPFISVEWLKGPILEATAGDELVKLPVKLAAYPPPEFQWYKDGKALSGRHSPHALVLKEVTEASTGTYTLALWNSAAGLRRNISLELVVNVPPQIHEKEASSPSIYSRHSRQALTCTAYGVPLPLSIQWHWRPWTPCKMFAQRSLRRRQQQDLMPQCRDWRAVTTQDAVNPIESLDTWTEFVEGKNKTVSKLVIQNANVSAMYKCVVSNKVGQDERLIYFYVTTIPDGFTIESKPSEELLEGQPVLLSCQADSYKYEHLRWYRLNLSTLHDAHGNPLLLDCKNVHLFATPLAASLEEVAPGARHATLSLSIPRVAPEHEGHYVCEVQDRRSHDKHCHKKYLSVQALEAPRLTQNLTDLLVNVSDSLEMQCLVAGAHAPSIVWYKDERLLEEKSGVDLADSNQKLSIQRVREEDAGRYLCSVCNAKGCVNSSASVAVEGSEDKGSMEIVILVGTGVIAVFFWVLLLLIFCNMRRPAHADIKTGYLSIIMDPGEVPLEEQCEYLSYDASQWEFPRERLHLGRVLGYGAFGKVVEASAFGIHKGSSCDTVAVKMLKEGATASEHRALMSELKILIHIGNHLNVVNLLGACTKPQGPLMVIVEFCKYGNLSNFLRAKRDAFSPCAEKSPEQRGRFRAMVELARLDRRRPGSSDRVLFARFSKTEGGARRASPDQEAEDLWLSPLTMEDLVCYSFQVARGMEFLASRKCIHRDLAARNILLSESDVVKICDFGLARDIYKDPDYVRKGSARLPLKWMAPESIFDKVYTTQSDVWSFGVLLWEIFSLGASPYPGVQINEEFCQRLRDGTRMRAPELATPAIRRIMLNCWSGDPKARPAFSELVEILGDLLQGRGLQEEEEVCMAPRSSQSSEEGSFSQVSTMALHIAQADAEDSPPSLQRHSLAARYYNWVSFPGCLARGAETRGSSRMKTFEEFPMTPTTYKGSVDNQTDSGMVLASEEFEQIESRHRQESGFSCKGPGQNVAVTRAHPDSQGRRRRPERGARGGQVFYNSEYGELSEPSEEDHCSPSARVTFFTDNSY
Chain of Insulin receptor (Homo sapiens) (P06213 28-758 limits assumed): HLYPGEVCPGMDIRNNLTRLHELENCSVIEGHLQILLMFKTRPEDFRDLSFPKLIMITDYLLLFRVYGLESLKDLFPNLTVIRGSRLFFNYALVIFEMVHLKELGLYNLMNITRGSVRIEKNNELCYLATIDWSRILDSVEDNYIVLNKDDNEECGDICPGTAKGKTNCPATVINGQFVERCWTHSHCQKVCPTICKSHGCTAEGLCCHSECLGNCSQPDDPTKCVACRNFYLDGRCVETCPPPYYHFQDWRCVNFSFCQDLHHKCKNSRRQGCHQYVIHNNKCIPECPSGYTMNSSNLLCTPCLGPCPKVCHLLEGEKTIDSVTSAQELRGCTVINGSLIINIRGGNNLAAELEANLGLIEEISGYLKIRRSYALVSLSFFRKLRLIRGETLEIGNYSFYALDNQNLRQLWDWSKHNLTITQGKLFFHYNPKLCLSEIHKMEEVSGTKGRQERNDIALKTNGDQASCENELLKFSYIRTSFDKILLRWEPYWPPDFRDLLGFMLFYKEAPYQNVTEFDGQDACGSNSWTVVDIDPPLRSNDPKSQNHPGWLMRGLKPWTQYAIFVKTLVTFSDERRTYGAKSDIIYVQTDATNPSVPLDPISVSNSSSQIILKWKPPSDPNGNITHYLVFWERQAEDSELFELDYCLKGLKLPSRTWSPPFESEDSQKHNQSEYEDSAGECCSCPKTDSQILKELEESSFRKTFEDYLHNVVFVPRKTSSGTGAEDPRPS
Chain of Insulin receptor (Homo sapiens) (P06213 763-1382 limits assumed): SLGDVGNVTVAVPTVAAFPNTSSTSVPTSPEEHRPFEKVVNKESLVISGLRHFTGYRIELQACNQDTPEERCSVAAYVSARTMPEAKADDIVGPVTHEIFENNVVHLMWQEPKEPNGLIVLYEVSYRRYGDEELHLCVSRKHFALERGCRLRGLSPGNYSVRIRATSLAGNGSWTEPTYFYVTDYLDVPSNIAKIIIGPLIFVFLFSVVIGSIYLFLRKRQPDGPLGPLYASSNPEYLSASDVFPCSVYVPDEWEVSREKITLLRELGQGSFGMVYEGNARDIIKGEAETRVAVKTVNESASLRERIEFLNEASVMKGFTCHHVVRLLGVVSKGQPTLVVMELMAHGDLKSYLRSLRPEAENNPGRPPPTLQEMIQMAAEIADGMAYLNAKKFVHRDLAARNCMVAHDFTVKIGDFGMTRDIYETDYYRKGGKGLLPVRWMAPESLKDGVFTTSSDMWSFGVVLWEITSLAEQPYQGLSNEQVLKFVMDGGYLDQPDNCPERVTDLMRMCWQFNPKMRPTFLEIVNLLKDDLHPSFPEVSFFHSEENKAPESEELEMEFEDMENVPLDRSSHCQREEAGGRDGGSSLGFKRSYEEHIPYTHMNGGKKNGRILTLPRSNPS
Chain of Tyrosine-protein kinase HCK (Homo sapiens) (P08631 2-526 limits assumed): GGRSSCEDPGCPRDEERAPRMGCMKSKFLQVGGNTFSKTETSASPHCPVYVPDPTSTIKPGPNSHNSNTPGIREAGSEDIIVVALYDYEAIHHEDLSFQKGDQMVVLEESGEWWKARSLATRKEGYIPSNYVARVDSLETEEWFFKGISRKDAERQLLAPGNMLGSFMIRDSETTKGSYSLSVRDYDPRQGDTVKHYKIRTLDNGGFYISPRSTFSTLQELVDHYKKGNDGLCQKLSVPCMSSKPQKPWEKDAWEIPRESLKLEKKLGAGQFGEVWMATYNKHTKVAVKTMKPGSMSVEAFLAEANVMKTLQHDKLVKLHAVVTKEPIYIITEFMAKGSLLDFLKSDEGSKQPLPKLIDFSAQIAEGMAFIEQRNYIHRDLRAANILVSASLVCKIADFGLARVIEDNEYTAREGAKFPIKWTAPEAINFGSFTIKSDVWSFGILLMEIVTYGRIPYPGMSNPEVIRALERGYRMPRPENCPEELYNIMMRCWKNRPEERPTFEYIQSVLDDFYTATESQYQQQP
Chain of Macrophage colony-stimulating factor 1 receptor (Homo sapiens) (P07333 whole entry): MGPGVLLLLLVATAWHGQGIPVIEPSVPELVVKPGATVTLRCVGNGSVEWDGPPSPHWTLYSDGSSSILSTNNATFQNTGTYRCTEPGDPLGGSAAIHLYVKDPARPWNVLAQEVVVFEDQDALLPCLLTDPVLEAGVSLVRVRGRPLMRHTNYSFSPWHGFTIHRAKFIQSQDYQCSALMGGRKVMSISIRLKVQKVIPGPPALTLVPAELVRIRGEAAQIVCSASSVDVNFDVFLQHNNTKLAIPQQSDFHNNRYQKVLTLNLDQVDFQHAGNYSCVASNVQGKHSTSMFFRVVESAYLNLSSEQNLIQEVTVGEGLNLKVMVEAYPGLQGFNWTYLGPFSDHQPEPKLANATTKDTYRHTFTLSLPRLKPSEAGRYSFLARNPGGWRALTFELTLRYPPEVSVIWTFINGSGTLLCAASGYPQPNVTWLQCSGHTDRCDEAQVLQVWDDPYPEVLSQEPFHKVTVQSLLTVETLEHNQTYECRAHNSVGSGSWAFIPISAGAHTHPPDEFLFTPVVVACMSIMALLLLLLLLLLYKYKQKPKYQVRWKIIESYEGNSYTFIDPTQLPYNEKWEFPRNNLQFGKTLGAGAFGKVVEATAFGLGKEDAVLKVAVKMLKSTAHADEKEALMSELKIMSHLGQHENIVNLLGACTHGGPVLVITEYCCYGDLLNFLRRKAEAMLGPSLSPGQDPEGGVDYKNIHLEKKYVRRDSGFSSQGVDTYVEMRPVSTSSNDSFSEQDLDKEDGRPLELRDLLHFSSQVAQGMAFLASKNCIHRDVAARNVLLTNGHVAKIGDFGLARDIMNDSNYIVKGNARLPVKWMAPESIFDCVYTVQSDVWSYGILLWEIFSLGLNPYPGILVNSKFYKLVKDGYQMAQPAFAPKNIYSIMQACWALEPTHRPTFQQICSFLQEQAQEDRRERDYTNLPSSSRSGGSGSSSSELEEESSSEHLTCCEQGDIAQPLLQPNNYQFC
Chain of Tyrosine-protein kinase Fyn (Homo sapiens) (P06241 2-537 limits assumed): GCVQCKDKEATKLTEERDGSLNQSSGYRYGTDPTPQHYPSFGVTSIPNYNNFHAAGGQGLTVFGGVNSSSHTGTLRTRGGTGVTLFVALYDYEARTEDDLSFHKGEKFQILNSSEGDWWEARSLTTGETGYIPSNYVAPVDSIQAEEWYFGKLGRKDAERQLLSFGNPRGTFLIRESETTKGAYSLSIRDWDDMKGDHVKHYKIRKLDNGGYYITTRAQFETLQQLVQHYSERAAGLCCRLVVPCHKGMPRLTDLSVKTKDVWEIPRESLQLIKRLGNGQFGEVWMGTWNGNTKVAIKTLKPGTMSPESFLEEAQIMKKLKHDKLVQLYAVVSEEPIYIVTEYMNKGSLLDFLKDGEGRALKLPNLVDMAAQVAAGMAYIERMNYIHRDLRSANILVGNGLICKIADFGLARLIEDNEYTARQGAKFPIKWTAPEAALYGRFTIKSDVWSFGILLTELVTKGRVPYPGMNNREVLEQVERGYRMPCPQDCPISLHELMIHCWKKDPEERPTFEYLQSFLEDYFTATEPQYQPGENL

SMILES	inhibition [1]	inhibition [2]	inhibition [3]	inhibition [4]	inhibition [5]	inhibition [6]	inhibition [7]	inhibition [8]	inhibition [9]	inhibition [10]	inhibition [11]	inhibition [12]	inhibition [13]	inhibition [14]	inhibition [15]	inhibition [16]	inhibition [17]	inhibition [18]	inhibition [19]	inhibition [20]
NS(=O)(=O)c1ccc(Nc2cc(-c3ccc(O)c(F)c3)n[nH]2)cc1	2.31%	-1.16%	-3.09%	-2.03%	34.1%	0.48%	16.5%	0.43%	23.6%	0.43%	9.16%	0.38%	11.1%	-1.39%	-0.67%	-3.62%	2.77%	-4.66%	-2.36%	0.74%
COc1ccc(C2=C(N3CCc4ccccc43)C(=O)NC2=O)cc1	7.64%	4.84%	4.9%	9.59%	3.5%	1.33%	3.21%	2.49%	4.23%	2.77%	4.68%	8.17%	9.54%	4.43%	6.19%	4.83%	8.59%	2.42%	1.91%	1.76%
O=C(Nc1n[nH]c2cc(-c3cc(F)ccc3F)ccc12)C1CC1	10.9%	4.33%	3.61%	8.84%	-2.14%	0.33%	1.03%	-1.77%	2.78%	2.47%	6.73%	7.73%	8.12%	0.54%	2.05%	7.13%	4.97%	1.56%	0.94%	2.16%
Fc1ccc(-c2ncn(CCCN3CCOCC3)c2-c2ccncc2)cc1	3.15%	-0.58%	-0.73%	5.04%	0.03%	0.07%	0.05%	0.18%	1.37%	-0.55%	-2.27%	-1.42%	2.38%	2.24%	-1.55%	-0.34%	0.12%	-0.04%	0.12%	0.83%
O=C1Nc2ccccc2/C1=C/Nc1ccc(-n2cncn2)cc1	12.4%	4.56%	2.82%	22.4%	45.8%	16.8%	40.2%	6.47%	34.5%	2.68%	7.09%	5.82%	11.7%	10.8%	16.7%	9.38%	14.8%	2.54%	5.98%	1.26%
Cc1ccc(C(=O)NC(C)C)cc1-c1ccc(C(=O)NCC2CC2)cc1	4.93%	-2.88%	0.01%	-5.71%	5.33%	1.2%	2.58%	-3.16%	0.94%	-0.23%	0.91%	-3.59%	-1.19%	-3.27%	-3.34%	-1.9%	-4.51%	-4.15%	-4.41%	-1.4%
COc1ccc(-c2ccc3c(NC(=O)C4CC4)n[nH]c3n2)cc1	3.42%	3.2%	0.74%	5.12%	5.49%	1.77%	1.31%	1.02%	1.62%	1.9%	4%	-0.93%	5.16%	1.17%	0.43%	1.07%	3.1%	0.55%	0.43%	0.61%
O=C1Nc2ccc(I)cc2C1=Cc1cc(Br)c(O)c(Br)c1	7.24%	5.57%	9.77%	10.4%	2.02%	0.19%	-3.58%	4.92%	5.58%	3%	6.7%	6.42%	8.5%	5.43%	2.95%	6.33%	5.95%	0.52%	2.5%	1.48%
COc1cc(N2CCN(C(C)C)CC2)ccc1Nc1nc(Nc2ccc(F)cc2C(=O)NC[C@@H](O)CO)c2cc[nH]c2n1	15.3%	9.77%	38%	74%	–	-9.16%	–	1.22%	0.02%	0.03%	-0.08%	3.99%	5%	80.6%	92.6%	110%	116%	26.6%	78%	-1.99%
CS(=O)(=O)CCNCc1ccc(-c2ccc3ncnc(Nc4ccc(OCc5ccccc5)c(Br)c4)c3c2)o1	5.79%	3.69%	3.81%	11.1%	-0.11%	-7.55%	-9.98%	-1.9%	6.06%	-0.04%	1.37%	7.33%	10.2%	–	-5.4%	2.87%	1.17%	2.56%	2.95%	-4.12%
Cc1ccc(NC(=O)c2ccoc2)cc1-c1ccc(C(=O)NCC2CC2)cc1	4.64%	2.06%	-0.9%	4.04%	5.74%	0.17%	6.22%	-2.68%	2.71%	0.65%	1.16%	4.54%	5.55%	2.46%	1.25%	1.81%	3.42%	0.32%	0.32%	-0.83%
c1ccc(Oc2ccc(Nc3ncc(-c4ccccc4)o3)cc2)cc1	2.53%	1.36%	1.6%	2.58%	1.21%	3.08%	1.93%	–	2.76%	0.57%	2.97%	3.85%	5.01%	1.77%	2.01%	4.11%	2.94%	-1.75%	1.99%	0.89%
CCS(=O)(=O)c1ccc(OC)c(Nc2ncc(-c3cccc(-c4ccccc4F)c3)o2)c1	-0.99%	20.4%	–	0.9%	45%	41%	82.8%	4.55%	27.2%	47.1%	85.6%	16.9%	64.4%	2.3%	3.39%	2.01%	1.9%	-1.45%	-0.35%	0.42%
Fc1ccc(-c2nc3n(c2-c2ccncc2)CCS3)cc1	6.52%	3.85%	4.09%	6.93%	-0.91%	-8.43%	–	0.95%	1.38%	0.03%	-3.64%	4.65%	7.02%	-2.12%	-4.05%	7.27%	5.39%	2.11%	1.09%	-1.96%
